According to PubChem BioAssay AID1159580 (chemical genetic matrix, 2015):
In all, about 5,500 compounds went through this assay and about 2,000 (36%) were called active. Roughly 18% stayed inconclusive and do not appear here. Rule as the data show it: active = normalized growth mostly below about 0.91 (no sharp cut-off); inconclusive = no clear call, values can overlap the other calls; inactive = mostly above about 0.92. This is one part of the list.

Test: chemical genetic growth profiling, strain panel (AID 1159580);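 also: tested at 20 µM; growth read once vehicle control cultures reached saturation at 30 °C; 1 = growth at the plate median or of vehicle wells; lower values mean less growth of the strain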
Conditions: S. cerevisiae deletion strains, growth OD

Measured: normalized growth

C=CCOc1ccc(/C=C/[N+](=O)[O-])cc1
active: locus YAR019C, strain CDC15, stronger effect = lower value 0.0985 | locus YBL105C, strain PKC1, stronger effect = lower value 0.0881 | locus YBR135W, strain CKS1, stronger effect = lower value 0.0822 | locus YBR136W, strain MEC1, stronger effect = lower value 0.095 | locus YBR160W, strain CDC28, stronger effect = lower value 0.0851 | locus YDL017W, strain CDC7, stronger effect = lower value 0.0853 | locus YDL028C, strain MPS1, stronger effect = lower value 0.0971 | locus YDL101C, strain DUN1, stronger effect = lower value 0.108 | locus YDL108W, strain KIN28, stronger effect = lower value 0.1 | locus YDL132W, strain cdc53, stronger effect = lower value 0.0933 | locus YDL214C, strain PRR2, stronger effect = lower value 0.0888 | locus YDR052C, strain DBF4, stronger effect = lower value 0.0837 | locus YDR054C, strain cdc34, stronger effect = lower value 0.0953 | locus YDR477W, strain SNF1, stronger effect = lower value 0.104 | locus YER123W, strain YCK3, stronger effect = lower value 0.105 | locus YER133W, strain GLC7, stronger effect = lower value 0.096 | locus YFL009W, strain cdc4, stronger effect = lower value 0.0895 | locus YFL029C, strain CAK1, stronger effect = lower value 0.094 | locus YFR003C, strain YPI1, stronger effect = lower value 0.0875 | locus YFR019W, strain FAB1, stronger effect = lower value 0.0967 | locus YFR028C, strain CDC14, stronger effect = lower value 0.0822 | locus YGR040W, strain KSS1, stronger effect = lower value 0.0972 | locus YGR052W, strain FMP48, stronger effect = lower value 0.116 | locus YGR092W, strain DBF2, stronger effect = lower value 0.106 | locus YHR030C, strain SLT2, stronger effect = lower value 0.12 | locus YHR079C, strain IRE1, stronger effect = lower value 0.118 | locus YHR082C, strain KSP1, stronger effect = lower value 0.124 | locus YHR205W, strain SCH9, stronger effect = lower value 0.00436 | locus YIL147C, strain SLN1, stronger effect = lower value 0.116 | locus YJL095W, strain BCK1, stronger effect = lower value 0.124 | locus YJL128C, strain PBS2, stronger effect = lower value 0.154 | locus YJL157C, strain FAR1, stronger effect = lower value 0.0842 | locus YJR016C, strain ILV3, stronger effect = lower value 0.0828 | locus YJR066W, strain TOR1 (second series), stronger effect = lower value 0.0922 | locus YJR066W, strain TOR1, stronger effect = lower value 0.118 | locus YKL048C, strain ELM1, stronger effect = lower value 0.107 | locus YKL067W, strain YNK1, stronger effect = lower value 0.0924 | locus YKL101W, strain HSL1, stronger effect = lower value 0.0997 | locus YKL193C, strain SDS22, stronger effect = lower value 0.0826 | locus YKL203C, strain TOR2, stronger effect = lower value 0.104 | locus YLR113W, strain HOG1, stronger effect = lower value 0.147 | locus YLR133W, strain CKI1, stronger effect = lower value 0.102 | locus YLR403W, strain SFP1, stronger effect = lower value -0.00907 | locus YML070W, strain DAK1, stronger effect = lower value 0.0908 | locus YMR001C, strain CDC5, stronger effect = lower value 0.0861 | locus YMR205C, strain PFK2 (second series), stronger effect = lower value 0.095 | locus YMR277W, strain FCP1, stronger effect = lower value 0.0876 | locus YNL006W, strain LST8, stronger effect = lower value 0.0846 | locus YNL020C, strain ARK1, stronger effect = lower value 0.0937 | locus YNL161W, strain CBK1, stronger effect = lower value 0.0814 | locus YNL183C, strain NPR1, stronger effect = lower value 0.127 | locus YNL207W, strain RIO2, stronger effect = lower value 0.0904 | locus YNL222W, strain SSU72, stronger effect = lower value 0.0824 | locus YNL307C, strain MCK1 (second series), stronger effect = lower value 0.102 | locus YOL078W, strain AVO1, stronger effect = lower value 0.083 | locus YOL136C, strain PFK27, stronger effect = lower value 0.0949 | locus YOR061W, strain CKA2, stronger effect = lower value 0.0943 | locus YOR119C, strain RIO1, stronger effect = lower value 0.112 | locus YOR231W, strain MKK1, stronger effect = lower value 0.109 | locus YOR329C, strain SCD5, stronger effect = lower value 0.0843 | locus YPL031C, strain PHO85, stronger effect = lower value 0.102 | locus YPL153C, strain RAD53, stronger effect = lower value 0.0983 | locus YPL204W, strain HRR25, stronger effect = lower value 0.0984 | locus YPL209C, strain IPL1, stronger effect = lower value 0.0828 | locus YPL256C, strain CLN2, stronger effect = lower value 0.134 | locus YPR025C, strain CCL1, stronger effect = lower value 0.0851 | locus YPR106W, strain ISR1, stronger effect = lower value 0.0928 | locus YPR111W, strain DBF20, stronger effect = lower value 0.154 | strain NNK1, stronger effect = lower value 0.1 | strain TSCII, stronger effect = lower value 0.0928
